Screening results (PubChem)
DUSP3 inh – DUSP3 (human) phosphatase inhibition | recombinant VHR phosphatase, pNPP absorbance | inhibition, % at 13.3 µM | 0.52% of 290,000 active | AID 1654; in the data active = inhibition above about 50%
3CLpro inhibitor – SARS-CoV 3CLpro protease inhibition | recombinant SARS-CoV 3CLpro, quenched FRET peptide cleavage | P0C6X7 | 0.14% of 290,000 active | inhibition, % at 6 µM | AID 1706; in the data active = inhibition above about 12%
CCHF vOTU inh – blocks the CCHF virus ovarian tumor domain protease; 0.55% of 370,000 active; inhibition, % at 11.5 µM; CCHFV vOTU protease, Pep-AMC fluorescence; note: 0% = vehicle wells with enzyme and 100% = no enzyme wells
GDH-TPI inh – GDH-TPI coupled enzyme inhibition counter-screen. GDH-TPI coupled enzyme counterscreen, NADH absorbance. inhibition, % at 4.8 µM. 1.2% of 360,000 active. AID 588335;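 note: 0% = DMSO wells and 100% = wells lacking the enzyme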
FBA Mtb inh – inhibitors of M. tuberculosis fructose-bisphosphate aldolase. P9WQA3. purified M. tuberculosis FBA, fluorescence read-out. inhibition, % at 1 µM. 2.3% of 360,000 active. AID 588726; in the data active = inhibition above about 27%;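 note: 0% = vehicle and 100% = reference inhibitor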
RecA intein inh – inhibitors of M. tuberculosis RecA intein splicing | P9WHJ3 | cell-free RecA intein splicing, fluorescence | inhibition, % (no concentration beside the values) | 0.75% of 290,000 active | AID 2221; in the data active = inhibition above about 30%; inconclusive = no clear call, values can overlap the other calls;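 note: 0% = vehicle wells and 100% = reference inhibitor control wells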
Target sequence (P9WHJ3 whole entry, looked up): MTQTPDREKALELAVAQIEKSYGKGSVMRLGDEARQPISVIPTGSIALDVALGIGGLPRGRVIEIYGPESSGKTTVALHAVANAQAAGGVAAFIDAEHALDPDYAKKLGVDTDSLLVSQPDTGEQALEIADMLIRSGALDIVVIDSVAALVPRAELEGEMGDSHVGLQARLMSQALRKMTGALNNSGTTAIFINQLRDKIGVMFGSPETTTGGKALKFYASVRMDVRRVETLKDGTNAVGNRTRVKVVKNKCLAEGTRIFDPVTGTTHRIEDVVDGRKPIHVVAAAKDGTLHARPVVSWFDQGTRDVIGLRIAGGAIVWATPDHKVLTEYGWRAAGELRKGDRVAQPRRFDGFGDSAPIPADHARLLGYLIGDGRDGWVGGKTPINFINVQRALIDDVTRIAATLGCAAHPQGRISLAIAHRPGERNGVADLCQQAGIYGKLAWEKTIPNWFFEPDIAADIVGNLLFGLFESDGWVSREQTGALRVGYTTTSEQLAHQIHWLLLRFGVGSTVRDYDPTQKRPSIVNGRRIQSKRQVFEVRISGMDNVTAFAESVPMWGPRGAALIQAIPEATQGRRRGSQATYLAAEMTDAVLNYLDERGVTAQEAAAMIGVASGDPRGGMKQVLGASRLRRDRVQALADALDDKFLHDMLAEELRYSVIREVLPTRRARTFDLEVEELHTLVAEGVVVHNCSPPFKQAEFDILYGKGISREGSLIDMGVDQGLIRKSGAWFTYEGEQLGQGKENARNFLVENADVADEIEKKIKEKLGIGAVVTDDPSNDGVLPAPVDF
The depositor's hits bear a star; i = inactive; ? = inconclusive; . = no result shown; + = active, no number. This is a sample that favours compounds with a hit; in the whole collection about 4.7% have one here. Cut-off read from the data, not from the text of the source, unless noted: active = inhibition above about 30%; inactive = the rest.

SMILES | DUSP3 inh | 3CLpro inhibitor | CCHF vOTU inh | GDH-TPI inh | FBA Mtb inh | RecA intein inh
CCCc1cc(=O)oc2c(CN3CCOCC3)c(O)ccc12 | 6.4 | 0.1 | -201.4 | 23.4 | . | -50.2
CC1CCN(CC(O)CN2c3ccccc3Sc3ccccc32)CC1 (stereo unspecified) | 58.2* | -2.9 | . | -2.1 | -1.5 | -2.5
CCC(=NCc1ccccc1)C1=C(O)C(C(=O)OC)C(C)(C)CC1=O (stereo unspecified) | -10.1 | -6.9 | 10.5 | 13.4 | 6.1 | -0.3
Cc1ccc(C(=O)Nc2sc3c(c2C(=O)O)CCCC3)o1 | -5.5 | 10.1 | 11.3 | 35.8* | 14.1 | -2.5
O=C(COC(=O)c1ccc(Sc2ncn[nH]2)c([N+](=O)[O-])c1)Nc1cccc(Cl)c1F | . | . | 4.3 | . | . | .
CCOP(=O)(OCC)c1nc(-c2cccc3ccccc23)oc1N1CCOCC1 | 7.4 | -3.4 | -333.4 | 15.0 | + | -20.1
COC(=O)c1cc2c(c3c4cc(F)ccc4n(S(=O)(=O)c4ccccc4)c13)C(=O)N(Cc1ccco1)C2 | . | . | 0.2 | . | . | .
COc1cc(/C=C(/C#N)c2nc(-c3cc4ccccc4oc3=O)cs2)cc([N+](=O)[O-])c1O | 100.7* | 2.6 | -0.9 | . | . | .
O=C(NCCC1=CCCCC1)c1ccc(Cl)cc1 | 1.9 | -3.2 | . | . | . | 1.5
O=S(=O)(c1ccccc1)c1nc(-c2ccccc2)oc1N1CCCCC1 | -14.9 | -4.0 | -0.2 | 13.8 | 0.9 | -1.0
Nc1c(C(=O)OCC2CCCO2)c2nc3ccccc3nc2n1Cc1cccs1 (stereo unspecified) | -6.1 | -6.0 | -135.7 | 22.5 | 163.1* | 16.2
O=C(NCc1cccnc1)/C(=C/c1ccc(-c2ccc(Cl)cc2)o1)S(=O)(=O)c1ccccc1 | 32.7 | 2.1 | -7.9 | 40.5* | 5.0 | 35.2*
O=C(CC(SCCO)c1ccc([N+](=O)[O-])cc1)c1ccco1 (stereo unspecified) | 7.3 | -1.1 | -1.5 | 31.0* | 0.6 | -3.1
CN(C)CCNc1ncnc2c1sc1nc(N3CCOCC3)c3c(c12)CC(C)(C)SC3 | 9.1 | -4.6 | -2.4 | 28.3 | 5.0 | -0.6
CC1=C(C(=O)OCCC(C)C)C(c2ccc3c(c2)OCO3)NC(=O)N1 (stereo unspecified) | 11.4 | -2.6 | 16.7 | 2.6 | 2.0 | 5.7
CC(NC(=O)COC(=O)C1CCCCC1)c1ccccc1 (stereo unspecified) | . | . | 2.2 | 10.5 | 1.5 | .
CC1(C(=O)NS(=O)(=O)c2ccccc2)CCN1C(=O)c1ccc(C2CCCCC2)cc1 (stereo unspecified) | . | . | 7.1 | 6.2 | 2.9 | .
O=C(NCC1CCCO1)c1onc(CSc2ccccc2)c1C(=O)O (stereo unspecified) | 24.6 | 6.6 | 5.8 | -0.8 | -1.1 | -0.5
COc1ccc(C2C(C(C)=O)=C(O)C(=O)N2CCc2ccccc2)c(OC)c1 (stereo unspecified) | 2.9 | 4.9 | 9.1 | 37.3* | -3.3 | -2.1
CC(=O)NC(CSC(CC(=O)c1ccco1)c1ccc(C)cc1)C(=O)O (stereo unspecified) | 25.9 | 5.4 | 9.7 | 31.4* | 5.4 | 2.7
O=C(c1ccc(N2CCN(C3CC(=O)N(Cc4cccs4)C3=O)CC2)cc1)c1cccnc1 (stereo unspecified) | 12.5 | -1.5 | 3.9 | 33.3* | -5.2 | -0.8
COc1ccc2c(c1)CCc1cc(C(=O)O)sc1-2 | 12.7 | 0.2 | -419.6 | 22.7 | + | -5.6
O=C(Nc1ccc2nc3n(c(=O)c2c1)CCCCC3)c1cc([N+](=O)[O-])ccc1F | 6.5 | 6.3 | 7.7 | 5.2 | 4.0 | 26.4
CN(C)/C=N/c1nc2nccc(-c3cccs3)n2n1 | 20.2 | -1.0 | -265.2 | 27.9 | 188.0* | -19.4
COc1ccc([C@H]2C[C@H](n3cc(-c4ccc(F)cc4)nn3)[C@@H](O)CN2C(=O)C2CCCCC2)cc1 | . | . | 6.8 | -15.6 | 3.5 | .
SMILES | DUSP3 inh | 3CLpro inhibitor | CCHF vOTU inh | GDH-TPI inh | FBA Mtb inh | RecA intein inh
CCCCC(=O)N(Cc1ccccc1)c1ccccc1C(=O)Nc1cc(OC)ccc1OC | . | . | 10.1 | . | . | .
CC1(CC(=O)O)C(=O)N=C2C=CC=CN21 (stereo unspecified) | -9.4 | -3.5 | -109.4 | 1.5 | 166.6* | -1.0
CN1/C(=C\C=N\NC(=O)c2cccnc2)C(C)(C)c2ccccc21 | 9.0 | -6.8 | -5.8 | 3.8 | 0.0 | -1.8
O=C(Nc1ccccc1)c1ccc2nc(-c3ccco3)c(-c3ccco3)nc2c1 | -20.9 | 4.7 | 48.0* | 10.6 | 0.6 | 19.3
CCOC(=O)CSc1nc2sc3c(c2c(=O)n1-c1ccc(OCC)cc1)CCN(C)C3 | -1.6 | 2.6 | -1.0 | 19.3 | 1.9 | 14.6
CCOC(=O)Cc1c(C)nc2c(-c3ccccc3)c(C)[nH]n2c1=O | 37.0 | -5.5 | -9.3 | 8.8 | 23.4 | -1.2
COc1ccc(/C=C(/NC(=O)/C=C/c2ccccc2)C(=O)NCCCCCC(=O)O)cc1 | 25.7 | 2.8 | 0.6 | 32.5* | 1.5 | -0.1
O=C(Cc1ccccc1)Nc1ccc2oc(-c3cccnc3)nc2c1 | 9.4 | -0.1 | -25.1 | 3.9 | 111.7* | 2.4
Cc1c(NC(=O)c2ccc(C(=O)Nc3c(C)n(C)n(-c4ccccc4)c3=O)cc2)c(=O)n(-c2ccccc2)n1C | 20.0 | -0.2 | -2.9 | 15.7 | 3.2 | -1.9
COc1ccc(-c2[nH]c(-c3ccc4c(c3)OCO4)nc2-c2ccccc2)cc1 | 16.5 | -0.2 | -14.4 | 9.4 | 80.3* | 12.5
CC1(c2ccc3ccccc3c2)NC(=O)N(CC(=O)N2CCN(Cc3ccc(C#N)cc3)CC2)C1=O (stereo unspecified) | . | . | . | 3.9 | 2.7 | .
Cc1ccc(-c2nc(S(=O)(=O)c3ccc(C)cc3)c(N(C)C)o2)cc1 | -2.5 | -2.0 | 5.2 | -0.3 | -0.8 | 0.4
COc1ccc(Nc2nc(N)nc(CCl)n2)cc1 | 10.1 | 0.2 | -2.1 | -2.3 | 5.8 | 3.4
CSc1ccc(-c2cc(=O)c3ccccc3o2)cc1 | 2.6 | 1.6 | -258.8 | 45.4* | + | -24.8
COc1cccc(CNC(=O)CN2CCCc3ccccc32)c1 | . | . | -1.1 | . | . | .
Cc1ccn2cc(-c3ccc(NS(=O)(=O)c4ccccc4)cc3)nc2c1 | -2.9 | 0.7 | -11.3 | 8.0 | 5.7 | 6.6
Nc1nc(CCl)nc(Nc2ccc3ccccc3c2)n1 | 8.7 | 2.1 | 9.6 | 10.2 | -0.7 | 46.2*
CCCCOc1ccc(C(=O)N/C(=C/C=C/c2ccccc2)C(=O)NCCO)cc1 | -13.8 | -0.2 | 19.9 | 31.1* | -2.0 | 0.6
Cc1ccc(/C=N/NC(=O)c2ccco2)s1 | 20.9 | -3.5 | 15.9 | 38.1* | -4.5 | -1.8
OCC1CSC(=S)N1Cc1ccccc1 (stereo unspecified) | . | . | . | . | 2.9 | .
CC(C)(C)S(=O)(=O)N1C[C@H]2CC(=O)C=C2[C@@H]1CCO | . | . | -8.7 | . | . | .
CCn1c(SCC(=O)NN=Cc2c[nH]c3ccccc23)nc2ccccc21 | . | . | 4.3 | . | . | .
O=C1C(Cl)=C(N2CCN(c3ccccc3[N+](=O)[O-])CC2)C(=O)c2ccccc21 | -7.4 | 7.0 | 85.4* | 14.6 | -7.4 | -0.4
Cc1ccc(CNC(=O)c2ccccc2NC(=O)CN2CCN(C)CC2)cc1 | 56.2* | -2.5 | -0.3 | 13.4 | -3.4 | .
Cc1cc(OCC(=O)NCC2CCC(C(=O)O)CC2)c2c(C)c(C)c(=O)oc2c1 (stereo unspecified) | 4.9 | 0.2 | -11.8 | 5.9 | 21.1 | 4.9
O=C(CN1CCCC1)NC(c1ccccc1)c1ccccc1 | 51.0* | -1.9 | -6.2 | 7.4 | -1.0 | -0.9
CNC(=O)CSCc1cnn(-c2ccccc2)c1-n1cccc1 | -6.6 | 1.1 | 0.7 | -2.2 | 0.8 | 1.6
Cc1nc(N/N=C/c2ccc(O)cc2O)cc(N2CCOCC2)n1 | -3.8 | -5.2 | -1.0 | 64.3* | -0.8 | 6.0
CCc1c(C)nc2ncnn2c1Nc1ccc(C(C)=O)cc1 | 41.6 | -1.5 | 12.0 | 39.5* | 2.2 | -0.2
